# Test results taken from PubChem BioAssay.
# Values joined by “and” are separate entries in the source; they are usually repeats but may differ in a detail not shown here. Identical values can stand only once. Active and inactive are the calls of the source.
# What was measured:
# [1] = optical density shifts of acrAB sulA E. coli – strain DRC41, OD650, 48 h, E. coli filamentation inducer project, primary screen (AID 1152); conditions: higher = more signal, called active from +8 up or from −8 down;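 note: E. coli MC1000 strain DRC41 lacking acrAB efflux pump and sulA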
# [2] = probe aLefty1 binding on compound microarray – biochemical, small-molecule microarray, 635/667 nm fluorescence, primary screen (AID 1153); conditions: higher = more signal;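 note: score merges spot fluorescence with signal-to-noise ratio from the scanned slide images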
# [3] = plasmodial surface anion channel blockers, osmotic lysis – cell-based, P. falciparum Indochina, OD700, 1 h, primary screen (AID 1154); conditions: P. falciparum Indochina infected RBC osmotic lysis, higher = more signal, called active from +8 up or from −8 down
# [4] = plasmodial surface anion channel blockers, osmotic lysis – cell-based, P. falciparum Indochina, OD700, 2 h, primary screen (AID 1155);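 note: lysis reports solute entry through the parasite surface anion channel PSAC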; conditions: P. falciparum Indochina infected erythrocytes, higher = more signal, called active from +8 up or from −8 down
# [5] = changes in parasitized red cell lysis, either direction – P. falciparum Indochina, OD700, 3 h, PSAC antagonist project, primary screen (AID 1156); conditions: P. falciparum-infected erythrocytes, osmotic lysis, higher = more signal, called active from +8 up or from −8 down
# [6] = plasmodial surface anion channel blockers, osmotic lysis – cell-based, P. falciparum Indochina, OD700, 18 h, primary screen (AID 1157); conditions: P. falciparum Indochina infected erythrocytes, osmotic lysis OD700, 18 h; higher = more signal, called active from +8 up or from −8 down
# [7] = S6 kinase pathway phospho-S6 level changes – cell-based, A549, cytoblot, luminescence, serum-stimulated, primary screen (AID 1158); conditions: 5 h, higher = more signal;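 note: serum-stimulated A549 lung adenocarcinoma cells; signal is phosphorylated S6 detected by cytoblot immunostaining with HRP secondary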
# [8] = target: NADPH oxidase 2 (Homo sapiens) (UniProt P04839); assay: compounds shifting NOX2 Amplex Red fluorescence – cell-based, HEK293-NOX2, PMA-stimulated, NOX inhibitor project, primary screen (AID 1159); conditions: 45 min, higher = more signal, called active from +8 up or from −8 down; note: test concentration not given here
# [9] = target: NADPH oxidase 4 (Homo sapiens) (UniProt Q9NPH5); assay: compounds shifting NOX4 Amplex Red fluorescence – cell-based, HEK293-NOX4, tetracycline-induced, NOX inhibitor project, primary screen (AID 1160); conditions: HEK293-NOX4, Amplex Red H2O2 fluorescence, 45 min; higher = more signal, called active from +8 up or from −8 down
# [10] = target: NADPH oxidase 5 (Homo sapiens) (UniProt Q96PH1); assay: compounds shifting NOX5 Amplex Red fluorescence – cell-based, HEK293-NOX5, NOX inhibitor project, primary screen (AID 1161); conditions: HEK293-NOX5, ionomycin, 45 min, higher = more signal
# [11] = compound effects on lung adenocarcinoma cell viability – A549, calcein-AM fluorescence, 48 h, basal, profiling panel (AID 1162); conditions: higher = more signal; note: test concentration not given here
# [12] = compound effects on differentiated 3T3-L1 adipocyte viability – cell-based, 3T3-L1 adipocytes, calcein-AM fluorescence, 48 h, basal, profiling panel (AID 1163); conditions: 3T3-L1 adipocytes viability, higher = more signal; note: test concentration not given here
# [13] = compound effects on hepatocellular carcinoma cell viability – HepG2, calcein-AM fluorescence, 48 h, basal, profiling panel (AID 1164); conditions: higher = more signal; note: test concentration not given here
# [14] = compound effects on multiple myeloma cell viability – MM1S, calcein-AM fluorescence, 48 h, basal, profiling panel (AID 1165); conditions: higher = more signal; note: test concentration not given here
# [15] = calcein-AM signal in unstimulated myeloma cells – cell-based, calcein-AM fluorescence, 48 h, PK04 Diversity Set, profiling panel (AID 1166); conditions: RPMI8226 myeloma viability, higher = more signal;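 note: cells grown under basal conditions without added stimulus; test concentration not given here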
# [16] = JC-1 mitochondrial signal, unstimulated HepG2 cells – cell-based, JC-1 fluorescence, 24 h, 100 nL compound, profiling panel (AID 1167); conditions: HepG2 mitochondrial potential, higher = more signal; note: test concentration not given here
# [17] = JC-1 mitochondrial signal, unstimulated adipocytes – cell-based, JC-1 fluorescence, 3T3-L1 adipocytes, 24 h, 100 nL compound, profiling panel (AID 1168); conditions: JC-1 mitochondrial fluorescence, higher = more signal, called active from +8 up or from −8 down; note: test concentration not given here
# [18] = JC-1 mitochondrial signal, unstimulated myeloma cells – cell-based, JC-1 fluorescence, RPMI8226, 24 h, 100 nL compound, profiling panel (AID 1169); conditions: JC-1 mitochondrial potential fluorescence, higher = more signal; note: test concentration not given here
# [19] = JC-1 mitochondrial signal, unstimulated MM1S myeloma – cell-based, JC-1 fluorescence, 24 h, 100 nL compound, profiling panel (AID 1170); conditions: MM1S mitochondrial potential, higher = more signal; note: test concentration not given here
# [20] = resazurin metabolic signal in A549 cells – cell-based, resazurin fluorescence, 24 h, PK04 Diversity Set, profiling panel (AID 1171); conditions: A549 viability, higher = more signal, called active from +8 up or from −8 down; note: test concentration not given here
# Chain of NADPH oxidase 2 (Homo sapiens) (P04839 whole entry, looked up): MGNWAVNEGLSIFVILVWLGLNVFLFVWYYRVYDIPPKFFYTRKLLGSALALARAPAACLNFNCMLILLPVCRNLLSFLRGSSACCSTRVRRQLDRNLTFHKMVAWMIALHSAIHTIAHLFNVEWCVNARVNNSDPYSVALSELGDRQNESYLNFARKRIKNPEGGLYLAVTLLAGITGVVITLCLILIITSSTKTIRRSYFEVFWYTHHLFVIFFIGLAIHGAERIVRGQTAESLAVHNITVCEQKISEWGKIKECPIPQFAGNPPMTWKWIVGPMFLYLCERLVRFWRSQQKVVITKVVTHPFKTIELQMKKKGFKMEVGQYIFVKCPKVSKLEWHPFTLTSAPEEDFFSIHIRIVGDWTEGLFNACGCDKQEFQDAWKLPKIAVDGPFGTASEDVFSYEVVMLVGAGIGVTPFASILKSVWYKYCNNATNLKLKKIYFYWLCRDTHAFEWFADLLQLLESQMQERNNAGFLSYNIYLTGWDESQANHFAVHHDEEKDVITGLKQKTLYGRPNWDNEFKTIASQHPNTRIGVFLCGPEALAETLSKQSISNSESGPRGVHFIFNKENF
# Chain of NADPH oxidase 4 (Homo sapiens) (Q9NPH5 whole entry, looked up): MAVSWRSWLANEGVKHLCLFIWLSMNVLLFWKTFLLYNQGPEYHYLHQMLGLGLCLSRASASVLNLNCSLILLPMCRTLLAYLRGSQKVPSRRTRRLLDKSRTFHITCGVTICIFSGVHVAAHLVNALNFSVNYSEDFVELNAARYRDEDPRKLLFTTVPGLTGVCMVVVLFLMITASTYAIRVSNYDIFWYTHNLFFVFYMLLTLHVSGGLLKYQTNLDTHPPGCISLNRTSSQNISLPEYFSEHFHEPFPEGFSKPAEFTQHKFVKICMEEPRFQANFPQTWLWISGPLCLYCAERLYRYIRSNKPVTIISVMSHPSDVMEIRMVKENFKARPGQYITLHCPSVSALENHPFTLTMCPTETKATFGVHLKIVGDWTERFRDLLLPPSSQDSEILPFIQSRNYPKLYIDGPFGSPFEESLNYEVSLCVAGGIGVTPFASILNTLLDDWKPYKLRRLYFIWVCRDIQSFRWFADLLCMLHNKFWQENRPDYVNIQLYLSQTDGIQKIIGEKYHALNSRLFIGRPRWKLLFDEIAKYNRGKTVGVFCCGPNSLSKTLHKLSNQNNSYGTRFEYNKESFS
# Chain of NADPH oxidase 5 (Homo sapiens) (Q96PH1 whole entry, looked up): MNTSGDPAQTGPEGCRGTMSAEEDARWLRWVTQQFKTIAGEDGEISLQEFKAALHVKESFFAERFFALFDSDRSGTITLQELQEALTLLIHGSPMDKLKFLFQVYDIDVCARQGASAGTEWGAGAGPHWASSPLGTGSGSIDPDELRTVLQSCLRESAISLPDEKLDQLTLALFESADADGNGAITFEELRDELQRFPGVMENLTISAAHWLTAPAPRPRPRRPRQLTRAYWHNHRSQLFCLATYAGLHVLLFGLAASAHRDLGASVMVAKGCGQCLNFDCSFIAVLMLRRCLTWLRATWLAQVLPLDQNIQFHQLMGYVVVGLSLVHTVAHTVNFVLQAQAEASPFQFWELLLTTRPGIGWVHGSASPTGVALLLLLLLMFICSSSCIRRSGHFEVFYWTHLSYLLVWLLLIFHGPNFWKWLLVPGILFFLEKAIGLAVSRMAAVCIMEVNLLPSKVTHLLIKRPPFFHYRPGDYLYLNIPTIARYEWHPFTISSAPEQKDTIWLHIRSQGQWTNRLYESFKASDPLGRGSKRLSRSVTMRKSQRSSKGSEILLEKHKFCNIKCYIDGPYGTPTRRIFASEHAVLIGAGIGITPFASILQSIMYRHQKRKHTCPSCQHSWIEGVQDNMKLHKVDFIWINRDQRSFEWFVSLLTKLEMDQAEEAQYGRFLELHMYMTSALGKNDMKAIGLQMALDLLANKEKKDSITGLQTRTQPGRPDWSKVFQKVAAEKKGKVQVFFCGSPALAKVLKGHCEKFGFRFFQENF
Structure (SMILES),z-score [1],composite z-score [2],z-score [3],z-score [4],z-score [5],z-score [6],z-score [7],z-score [8],z-score [9],z-score [10],z-score [11],z-score [12],z-score [13],z-score [14],z-score [15],z-score [16],z-score [17],z-score [18],z-score [19],z-score [20]
C=CCN(C(=O)C(c1cccs1)N(CCOCCO)C(=O)/C=C\C(=O)O)C(C)(C)C (stereo not given),1.56 (inactive) and 0.971 (inactive),-0.371 and -0.355,-1.2 (inactive) and -1.15 (inactive),-0.172 (inactive) and -0.307 (inactive),0.0342 (inactive) and -0.837 (inactive),0.011 (inactive) and -0.113 (inactive),0.234 and 0.15,-0.302 (inactive) and -0.0837 (inactive),-0.904 (inactive) and -0.857 (inactive),0.0514 and 0.0449,1.01 and 1.61,-0.515 and -0.161,1.25 and 0.41,1.62 and 0.903,0.116 and 0.954,1.07 and 0.991,1.16 (inactive) and 0.0544 (inactive),0.28 and -0.0177,0.987 and 0.588,0.111 (inactive) and -0.422 (inactive)
Cc1ccc(S(=O)(=O)OC[C@@H]2CN3[C@@H](CC[C@@H](C)[C@@H]3c3ccc(Br)cc3)C(=O)O2)cc1,0.0029 (inactive) and -0.348 (inactive),-0.134 and -0.144,2.52 (inactive) and 4.44 (inactive),0.0068 (inactive) and 1.78 (inactive),-0.414 (inactive) and 0.812 (inactive),-0.0954 (inactive) and 0.932 (inactive),-0.834 and 0.119,1.24 (inactive) and 0.787 (inactive),0.37 (inactive) and -0.0143 (inactive),0.0798 and 0.702,-0.251 and 0.0448,0.0273 and 0.503,0.462 and 0.028,-0.644 and 0.185,-0.341 and -0.294,-0.735 and 0.438,-0.303 (inactive) and 0.303 (inactive),-0.883 and -0.68,0.925 and 0.523,-0.474 (inactive) and 0.371 (inactive)
CC(C)OC(=O)C=C1C[C@@H](c2cccc(C(F)(F)F)c2)O[C@@H](c2cccc(C(F)(F)F)c2)O1,-0.599 (inactive) and -0.778 (inactive),-0.0518 and -0.371,2.3 (inactive),0.707 (inactive) and 1.02 (inactive),0.192 (inactive) and -0.365 (inactive),0.613 (inactive) and 0.561 (inactive),0.156 and -0.463,-0.112 (inactive) and 0.194 (inactive),-1.2 (inactive) and -0.65 (inactive),-1.3 and -0.324,0.133 and 0.343,-0.425 and 0.279,0.957 and 0.258,-0.499 and -1,-0.195 and -0.167,-0.447 and 0.606,0.297 (inactive) and 0.121 (inactive),-0.897 and -0.238,-3.24 and -1.09,0.308 (inactive) and 1 (inactive)
C=CCN1C(=O)[C@]2(O[C@H](CCn3cc(CCO)nn3)[C@@H]([Si](C)(C)c3ccc(OC)cc3)[C@@H]2C)c2cc(N3C(=O)c4cccc5cccc3c45)ccc21,0.833 (inactive) and -0.342 (inactive),-0.0536 and 0.188,24.1 (active),9.07 (active) and 8.54 (active),-0.152 (inactive) and -1.17 (inactive),2.04 (inactive) and 1.7 (inactive),1.04 and 0.347,0.823 (inactive) and 1.03 (inactive),0.265 (inactive) and 0.624 (inactive),-0.371 and -0.152,-3.83 and -4.13,-1.83 and -2.41,-4.65 and -4.73,-2.66 and -2.87,-4.33 and -4.37,-1.51 and 1.37,5.29 (inactive) and 4.16 (inactive),-0.877 and -0.786,-2.27 and -1.98,-6.11 (inactive)
C=CCN(CCCCC)C(=O)C1N(CCCCCCO)C(=O)C2C(C(=O)O)C3C=CC21O3 (stereo not given),-0.559 (inactive) and -0.794 (inactive),-0.191 and 0.29,0.0275 (inactive) and 0.375 (inactive),-0.76 (inactive) and 0.22 (inactive),-0.627 (inactive) and -0.419 (inactive),-0.33 (inactive) and 0.404 (inactive),-0.539 and -0.626,1.07 (inactive) and 0.619 (inactive),-0.208 (inactive) and -0.169 (inactive),1.08 and 1.26,-0.681 and -0.373,-0.573 and -0.412,0.122 and 0.657,1.6 and 0.379,0.0447 and -0.164,-0.649 and -0.526,-0.2 (inactive) and 0.409 (inactive),0.15 and 0.0486,0.702 and -0.254,-0.66 (inactive) and -0.379 (inactive)
C=C[C@@H](C)[C@H](O)c1ccc(O)c2ccccc12,0.687 (inactive) and 0.0364 (inactive),-0.313 and -0.104,1.57 (inactive) and 1.31 (inactive),0.651 (inactive) and 0.739 (inactive),-0.198 (inactive) and -0.13 (inactive),0.795 (inactive) and 0.599 (inactive),0.166 and 0.217,-4.9 (inactive) and -4.75 (inactive),-0.696 (inactive) and -0.723 (inactive),1.07 and 1.48,-0.529 and -0.709,-0.134 and 0.136,-0.988 and -0.789,-2.66 and -2.63,-0.808 and -0.695,-1.66 and -1.91,-1.42 (inactive) and -0.865 (inactive),-0.333 and -0.269,-0.52 and 0.331,-0.28 (inactive) and -0.0127 (inactive)
